Screens deposited in PubChem BioAssay by National Center for Advancing Translational Sciences (NCATS).
Pf growth 96h – Primary qHTS for delayed death inhibitors of the malarial parasite plastid, 96 hour incubation. P. falciparum luciferase reporter growth, 96 h. Potency, µM (top dose mostly 28.7 µM), most hits filed as inhibitors. 320,000 compounds, 6.9% hits. AID 504834, 2011
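Erythrocytes infected with luciferase-expressing P. falciparum were dispensed at 2% hematocrit and 0.05% parasitemia (final), then incubated with compounds 96 hours at 37 C in 5% CO2. Luminescence after detection reagent addition reported growth.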
FBPA Giardia inh – qHTS Assay for Inhibitors of Fructose-1,6-bisphosphate Aldolase from Giardia Lamblia; purified Giardia FBPA; Potency, µM (titrated, usually from 59.6 µM), hits mostly inhibitors; 290,000 compounds, 0.71% hits; AID 2451, 2010; note: nearly all actives have a fitted effect of over 55% in size
Target sequence (A8B2U2 whole entry, looked up): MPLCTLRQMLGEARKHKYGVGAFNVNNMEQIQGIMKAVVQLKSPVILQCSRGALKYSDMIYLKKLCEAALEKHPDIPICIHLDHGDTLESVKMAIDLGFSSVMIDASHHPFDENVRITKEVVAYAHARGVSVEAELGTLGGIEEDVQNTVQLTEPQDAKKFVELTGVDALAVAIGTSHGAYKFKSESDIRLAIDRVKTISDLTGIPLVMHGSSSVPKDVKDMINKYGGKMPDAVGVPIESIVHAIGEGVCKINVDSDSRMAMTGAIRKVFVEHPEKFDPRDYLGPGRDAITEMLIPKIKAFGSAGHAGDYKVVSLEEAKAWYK
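40 nM FBPA preincubated 10 min at RT with compound (up to 57.5 uM final), then substrate plus GAPDH/TPI/NAD/arsenate coupling and diaphorase/resazurin added. Fluorescence read after 20 min at RT, 525/598 nm.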
Sm TGR inh – qHTS Assay for the Inhibitors of Schistosoma Mansoni Peroxiredoxins. Schistosoma mansoni thioredoxin glutathione reductase (TGR), Q962Y6. purified TGR, DTNB reduction, TNB absorbance 405 nm. Potency, µM (highest dose often 114 µM), most hits filed as inhibitors. 360,000 compounds, 3% hits; note: nearly all actives have a fitted effect of over 60% in size
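First, TGR (20 nM dispensed) and NADPH were mixed with compound. Second, a 15 min room-temperature incubation followed. Third, further NADPH and then DTNB were added to start the reaction. Finally, TNB absorbance was monitored kinetically.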
HCMV inh – qHTS Assay for inhibitors of the human cytomegalovirus (HCMV); 410,000 compounds, 4.5% hits; activity change, negative = inhibition, % at 57.5 µM; HFF cells, HCMV-luciferase reporter, 72 h; active compounds read low; in the data active = activity change below about -60%; inconclusive = no clear call, values can overlap the other calls; inactive = above about -39%
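Inhibition of viral replication was scored as loss of reporter luminescence in HFFs infected with HCMV-luciferase (MOI 1 PFU/cell) for 72 h; compounds tested at 2 doses, normalized to buffer and Salinomycin controls.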
Pf growth 48h – Primary qHTS for delayed death inhibitors of the malarial parasite plastid, 48 hour incubation | P. falciparum luciferase growth in erythrocytes, 48 h | Potency, µM (top dose mostly 28.7 µM), actives largely listed as inhibitors | AID 504832, 2011 | 310,000 compounds, 5.9% hits
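Firefly luciferase activity from engineered P. falciparum reports growth; inhibitors lower the luminescent signal. Cultures contained 2% hematocrit erythrocytes at 0.1% final parasitemia.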
A number is an active result; n = inactive; u = inconclusive; x = not tested or not shown; [ ] = dose if it differs, or a comment. The list is not random: actives were taken first. Their share in the collection is about 14%. Unless noted, calls come from the whole dose curve; as a rule, active = well fitted curve in the direction sought with a large enough effect; inconclusive = small, poorly fitted or top-dose-only effect, or another doubt; inactive = no such curve, though single readings can be large; an effect the other way counts as inactive or inconclusive.

SMILES | Pf growth 96h | FBPA Giardia inh | Sm TGR inh | HCMV inh | Pf growth 48h
CC(C)(C)C(=O)c1c(N)[nH]c(C(=O)c2ccccc2)c1-c1cc2ccccc2nc1Cl | x | x | x | n | x
COc1ccccc1C1C=C(c2ccc(Cl)cc2)Nc2nc(NS(C)(=O)=O)nn21 (stereo not given) | n | n | 39.8µM | x | n
COc1cccc(Nc2nc3cc(C)ccc3nc2NS(=O)(=O)c2ccc(Cl)cc2)c1 | x | x | n | n | x
COc1ccc(C(=O)CSc2nncn2C)cc1 | x | n | n | n | n
O=C1Nc2ccc([N+](=O)[O-])cc2C1(O)N1CCCCC1 (stereo not given) | u | n | n | n | n
Cc1nc(SC(C(=O)c2ccccc2)c2ccccc2)nc2ccccc12 (stereo not given) | u | n | n | n | u
CCNC(=O)C1CCCN(C(=O)c2cccc(Cl)c2)CC1 (stereo not given) | x | x | x | n | x
CN(C)c1ccc(NC(=O)C2C3C=CC(C3)C2C(=O)O)cc1 (stereo not given) | u | n | u | n | 2.6µM
CCOc1ccc(Oc2ccc(NS(=O)(=O)c3ccc(CCC(=O)O)cc3)cc2)cc1 | x | x | x | n | x
CCN(CC(=O)NC(C)(C)C)C(=O)COc1c(Cl)cc(Cl)c2ccc(C)nc12 | u | n | 16µM | u | u
COc1cccc(NC(=O)CN2C=NS(=O)(=O)c3ccccc32)c1 | x | x | n | n | x
COCC(C)n1c(C)cc(C(=O)COC(=O)c2ccc3c(c2)NC(=O)CS3)c1C (stereo not given) | 7.4µM | n | n | u | 10µM
CC(=O)c1cccc(NC(=S)NC(=O)c2ccccc2)c1 | n | u | 28µM | n | n
CCC/C=C(\CCC)C(NS(=O)(=O)c1ccc(Cl)cc1)c1ccc(C(=O)OC)cc1 (stereo not given) | x | n | x | x | x
CCOc1ccccc1/C=N/Nc1ccc(Cl)nn1 | n | n | n | n | x
CCOC(=O)N1CCC(Nc2c(N3CCN(c4cc(Cl)ccc4C)CC3)c(=O)c2=O)CC1 | 4.65µM | n | n | u | x
COc1ccc([C@H]2CC(=O)C[C@@H](CCn3cc(-c4ccccn4)nn3)O2)cc1 | x | x | x | n | x
CCOc1cc(CNC2CCCC2)cc(Cl)c1OCc1ccccc1 | u | x | n | n | 13µM
COc1ccc(CN2CCC(n3nccc3NC(=O)c3cccc(F)c3)CC2)cc1O | n | n | n | -87 | u
Cc1ccc2nc(COC(=O)c3cccnc3Cl)cc(=O)n2c1 | x | x | x | n | x
O=S(=O)(NCC(c1ccco1)S(=O)(=O)c1cccs1)c1ccccc1 (stereo not given) | x | x | 0.199µM | n | x
NC(=O)c1cc(S(=O)(=O)N2CCN(c3ccc([N+](=O)[O-])cc3)CC2)cs1 | n | x | n | n | u
C/C(=N\NC(=O)c1nnn(-c2nonc2N)c1CN1CCc2ccccc21)c1ccccc1O | n | n | n | -98 | u
O=C1Nc2cc(C(=O)NCCCN3CCCC3)ccc2S/C1=C/c1ccccc1F | 13µM | n | n | n | u
COc1cc(/C=N/NC(=O)c2ccccc2O)ccc1OCC(=O)Nc1ccccc1 | n | n | n | n | u
SMILES | Pf growth 96h | FBPA Giardia inh | Sm TGR inh | HCMV inh | Pf growth 48h
O=c1c(-c2cc(-c3ccccc3)nc3c2COc2ccc(Cl)cc2-3)coc2ccc(F)cc12 | x | x | n | n | x
CN(C(=O)CS(=O)(=O)c1cn(CC(=O)N2CCOCC2)c2ccccc12)c1ccccc1 | n | n | n | n | n
COc1ccc(/C=C2\SC(=S)N(CCCC(=O)Nc3ccc(C(=O)O)cc3)C2=O)cc1OC | u | n | n | n | 12µM
O=C(Nc1c(C(=O)c2ccccc2)oc2ccccc12)c1cc(=O)c2ccccc2o1 | x | x | n | n | x
Cc1[nH]c2ccc(F)cc2c(=O)c1SC(F)(F)C(F)F | n | n | n | n | 13.1µM
O=C(NCc1ccccc1)C1=C[C@H](c2coc3ccccc3c2=O)C[C@H](OCCCCO)O1 | 10.4µM | n | n | n | u
Cc1ccccc1S(=O)(=O)Cc1ccc(C(=O)N2CC(C)CC(C)C2)o1 (stereo not given) | 17µM | n | u | u | x
CCOc1c(Cl)cc(CNCC(C)C)cc1OC | n | n | n | n | x
Cc1cc(NC(=O)CSc2sc3c(O)cc(=O)[nH]c3c2C#N)ccc1Br | n | n | u | n | n
COc1cc(-c2cc(OC)c3c(C)oc(C)c3c(=O)c2)ccc1OC(=O)c1ccccc1Cl | x | x | n | n | x
CCN(CC)S(=O)(=O)c1ccc2[nH]cc(C(=O)NCCN3CCCCCC3)c(=O)c2c1 | n | n | n | n | 1.85µM
Cc1cc(N2CCCC2=O)cc(C)c1S(=O)(=O)NCCOc1ccc(C(C)(C)C)cc1 | u | n | n | -91 | 13µM
COc1ccccc1CNc1cncnc1 | n | n | n | n | n
CCOC(=O)c1ccc(NC(=O)c2c(NCc3sccc3C)sc3c2CCCCC3)cc1 | x | x | 50µM | n | x
O=C(Nc1cccnc1)c1ccc2ccccc2c1O | 0.47µM | n | n | n | n
Cc1ccc(N(CC(=O)NCc2ccccc2)C(=O)c2csnn2)c(C)c1 | n | n | n | n | n
CCc1c(C)nc2c(C#N)c(C)[nH]n2c1=O | 5.2µM | n | n | n | n
COc1ccccc1C(=O)NCCC(=O)N1CCCCCCC1 | n | x | n | n | u
COc1cc(NC(=O)CN2C(=O)c3ccccc3Sc3ccc(C(=O)N4CCOCC4)cc32)cc(OC)c1OC | u | u | n | n | 6.6µM
Cc1ccc(CCC(=O)Nc2cc(Cl)ccc2Cl)o1 | n | n | n | -97 | n
COc1ccc2oc(C(=O)N3CCN(C/C=C/c4ccccc4)CC3)c(C)c2c1 | n | x | n | n | n
COC(=O)c1ccc(N2CCN(C)CC2)c(NC(=O)c2ccc(-c3ccc(Cl)cc3)o2)c1 | u | x | n | x | u
COc1cccc(/C=C/C(=O)c2ccc[nH]2)c1 | n | n | n | -87 | x
Cc1cccc(NC(=O)c2cc(-c3cccnc3)nc3c(C)cccc23)n1 | 4.7µM | x | n | n | n
CCCCn1c(SCC(N)=O)nnc1-c1ccco1 | n | n | n | n | u
CCC1CCCCN1CCNC(=O)CCS(=O)(=O)c1ccc(Br)cc1 (stereo not given) | 3.3µM | n | n | n | u
CCOc1ccccc1NC(=O)C1CCCN(S(C)(=O)=O)C1 (stereo not given) | u | n | n | n | n
O=C(CSc1nc2ccccc2n1CC(=O)N1CCOCC1)N1CCCC1 | u | n | n | n | n
